Assay results reported in publication PMC4552634, “A New Set of Chemical Starting Points with Plasmodium falciparum Transmission-Blocking Potential for Antimalarial Drug Discovery” (PLoS ONE, 2015).
Out of some 13,000 compounds screened, about 3,200 (25%) showed an effect of 50% or more. The list shows a part of the results.

Each compound was assayed on P. falciparum stage V gametocytes. Conditions: 48 h, 5 µM; inhibitor.
Parameters: BacTiter-Glo ATP luminescence viability of purified stage V gametocytes in 384-well plates, per cent inhibition versus DMSO

SMILES | % Inhibition [%]
CC(=Nc1ccc(Cl)c(Cl)c1)N(C)C [TCMDC-137438] | -6.563
CCCCNC(=O)C(C)NC(=O)c1ccc(O)c(-c2ccc(Cl)c(Cl)c2)c1 (centres unmarked) [TCMDC-140838] | 12
Clc1cccc(-c2nc(Nc3ccnc(-c4ccc(CN5CCOCC5)cc4)c3)c3ccccc3n2)c1 [TCMDC-138870] | -2.785
N#Cc1ccc(-c2cnc3ccc(NCCc4cccnc4)nn23)cc1 [TCMDC-136679] | 23.92
CC1(C)N=C(N)N=C(N)C1c1ccc(Cl)cc1 (centres unmarked) [TCMDC-137610] | 17.18
CCN(CC)C(=NC(=N)NCCCCCCNC(=N)N=C(Nc1ccc(Cl)cc1)N(CC)CC)Nc1ccc(Cl)cc1 [TCMDC-131807] | 113
O=C(Nc1ccc(NC2=NCCN2)cc1)c1ccc(C(=O)Nc2ccc(NC3=NCCN3)cc2)cc1 [TCMDC-137799] | 30.06
CCN(CC)CC(O)CNc1c2ccc([N+](=O)[O-])cc2nc2cc(OC)c(OC)cc12.Cl (stereo not drawn) [TCMDC-138079] | 90.61
COc1ccc(Nc2ncc3c(-c4cccc(NC(=O)Cc5cccnc5)c4)c[nH]c3n2)cc1OC [TCMDC-135285] | -50.17
Cc1cc(NC2CCN(Cc3ccccc3)CC2)nc(NCCCCc2ccccc2)n1 [TCMDC-138304] | 79.92
Cc1cc(-c2ccc(NC(=O)N3CCc4cc(Br)c(N5CCN(C)CC5)cc43)cc2)ccc1C#N [TCMDC-139293] | -18.89
CCC(=O)N[C@@H]1CN[C@@H](C#Cc2cc3c(Nc4ccc(OCc5cccc(F)c5)c(Cl)c4)ncnc3s2)C1 [TCMDC-135410] | -39.51
O=C(/C=C/c1ccc(Cl)c(Cl)c1)NC1CCC(CN2CCC(c3c[nH]c4ccccc34)C(O)C2)CC1 (centres unmarked) [TCMDC-139645] | -15.82
O=S(=O)(Nc1cccc(CCN2CCCCC2CCN2CCCC2)c1)c1ccc2ccccc2c1 (centres unmarked) [TCMDC-134091] | 64.43
O=C(CCC(=O)c1ccc2c3c(cccc13)CC2)NC1CCC(CN2CCC(c3c[nH]c4ccccc34)CC2)CC1 (centres unmarked) [TCMDC-139897] | 7.494
COCCOc1cccc(CN2CCC(c3cc4nc(C)cc(C(F)(F)F)n4n3)C2)c1 (stereo not drawn) [TCMDC-134506] | -5.307
CN(C)C(=O)CC(=O)NCc1cccc(Cl)c1 [TCMDC-131747] | 5.736
CC[C@H]1CN(Cc2cccc(O)c2)CC[C@H]1CCCc1ccnc2ccc(O)cc12 [TCMDC-140337] | 3.253
CCCCC1(NC(=O)[C@H](CC(C)C)Nc2ccc(C#N)c3ccccc23)CCCCC1 [TCMDC-136624] | -52.31
COCCN1CCN(Cc2ccc(-c3ccc(-c4nc5c(C)cccc5[nH]4)s3)cc2)CC1 [TCMDC-133021] | 2.979
Cc1cccc2nc(-c3ccc(-c4cccc(CNCCc5ccncc5)c4)s3)[nH]c12.O=C(O)C(F)(F)F [TCMDC-132853] | -22.63
COc1ccc(N2C(=O)c3c(c4ccccc4n3C)C2c2ccccc2O)cc1 (centres unmarked) [TCMDC-124403] | -39.6
Fc1ccc(CNc2ncc(-c3ccsc3)c(-c3nccs3)n2)cc1 [TCMDC-125372] | 57.46

SMILES | % Inhibition [%]
COc1cc(OC)cc(-c2nc3c(C#N)c(OCCN(C)C)ccc3[nH]2)c1 [TCMDC-133764] | 10.97
COc1cc2c(cc1S(=O)(=O)c1ccc(OCc3ccc(Cl)cc3)cc1)CCN(Cc1ccc(NC(C)=O)s1)CC2 [TCMDC-132326] | -7.841
Clc1ncnc2ncn(Cc3cccc(Br)c3)c12 [TCMDC-137635] | 63.17
Cc1c(CNCCN2CCCCC2)c(C(=O)O)c(C)n1Cc1ccc(Cl)cc1 [TCMDC-125269] | 31.51
O=C(Nc1ccc(Br)cc1)N1CCC(n2c(-c3ccccc3)nc3cccnc32)CC1 [TCMDC-124743] | 60.37
CCOC(=O)c1ccc(NC(=O)Nc2cccc(-c3ccc(-c4nc5cccc(C)c5[nH]4)s3)c2)cc1 [TCMDC-133258] | -27.38
Cc1cnn(-c2cccc(C(=O)NC3CCC(CCN4CCc5ccc(C#N)cc5CC4)CC3)c2)c1 (centres unmarked) [TCMDC-139818] | -20.34
CN(C)CCCNc1nccc(N(C)c2ccc(NC(=O)Nc3cc(C(F)(F)F)ccc3F)cc2)n1 [TCMDC-141633] | 100.7
CCc1cc(OC)c(C(=O)NC2CCN(C[C@H](O)c3ccnc4ccc(OC)cc34)CC2)cc1Br [TCMDC-141169] | -16.9
c1ccc(N2CCN(c3cc(-c4cccnc4)nc(-c4ccncc4)n3)CC2)nc1 [TCMDC-125418] | 44.02
NC(=O)c1ccc(NCC(=O)Nc2cccc(-c3cccc(-c4nc5ccc(C(F)(F)F)cc5[nH]4)c3)c2)cc1 [TCMDC-132164] | -17.45
Cc1nnc2c(NC(=O)NC(C)C)cc3cc(-c4ccc(CN5CCCCC5)cc4)ccc3n12 [TCMDC-136738] | 50.46
Cc1cc(-c2ccc(NC(=O)Nc3ccc4nccc(N5CCN(C)CC5)c4c3)cc2C)cc(C)n1 [TCMDC-139355] | 10.84
Cc1cc(NCCC(=O)NCCOc2ccccc2)nc(Nc2ccccc2)n1 [TCMDC-134732] | 39.63
CCCCCCCN(Cc1ccc(OC(C)(C)C(=O)OCC)cc1)C(=O)Nc1ccccc1OC(F)(F)F [TCMDC-131918] | 45.53
COc1ccc2nccc([C@@H](O)CN3CCC(NC(=O)CCC(=O)c4cc(C(C)(C)C)ccc4OC)CC3)c2c1 [TCMDC-141108] | 21.12
Cc1nc(C(C)Nc2nncc(-c3ccc(Cl)cc3)n2)cs1 (stereo not drawn) [TCMDC-124636] | -29.02
CN(c1cc(NC(=O)c2ccc(F)cc2)ccn1)C1CCN(Cc2cccc(O)c2)CC1 [TCMDC-134966] | -19
O=C(Nc1ccc([N+](=O)[O-])cc1Cl)c1cc(Br)cc(Cc2ccccc2)c1O [TCMDC-124004] | 12.42
COC(=O)c1ccc(CC(C)NCC(O)c2ccc(C(O)CNC(C)Cc3ccc(C(=O)OC)cc3)cc2)cc1 (stereo not drawn) [TCMDC-131545] | 100.9
CC(C)c1ccc(NC(=O)NC2CCN(CCCCCNC(=O)/C=C/c3ccc(Cl)c(Cl)c3)CC2)cc1 [TCMDC-139389] | -3.81
O=C(Nc1cccc(CN2CCCN(Cc3ccc(O)cc3)CC2)c1)c1ccc(Br)cc1 [TCMDC-141883] | 15.8
CN1CCC(COc2ccc(CN3CCC(NC(=O)c4cccc(Cl)c4)CC3)cc2)CC1 [TCMDC-132796] | 95.19

SMILES | % Inhibition [%]
Cc1cnc(C(=O)Nc2cccc(-c3cccc(-c4nc5c(C)cccc5[nH]4)c3)c2)cn1 [TCMDC-137030] | -21.98
CC(C)(CNC(=O)[C@@H]1CCCN(CCOc2ccc(Cl)cc2)C1)c1nc(-c2ccc(Cl)c(O)c2)c(-c2ccncc2)[nH]1 [TCMDC-141125] | 7.649
COC(=O)C(=C(C)C)N1C(=O)[C@@H](NC(=O)OCc2ccccc2)[C@H]1SS[C@@H]1[C@H](NC(=O)OCc2ccccc2)C(=O)N1C(C(=O)OC)=C(C)C [TCMDC-132119] | 84.32
Oc1ccc(CCNc2nc(NCCCOc3ccccc3-c3cccc(C(F)(F)F)c3)nc(N3CCNCC3)n2)cc1 [TCMDC-134134] | 10.32
O=C(O)C[C@H](NC(=O)[C@@H]1CCCN1C(=O)c1cccc(-c2ccc(Cl)c(Cl)c2)c1)C(=O)O [TCMDC-140511] | 4.214
COc1ccc(CNCc2ccc(-c3ccc(CNCCc4ccccc4)cn3)cc2)cn1 [TCMDC-141647] | 26.41
Cc1[nH]c2ccccc2c1C(=O)CSc1nn(-c2ccccc2)c(=S)s1 [TCMDC-124893] | 60.68
c1ccc(CN2CCC(Nc3ccc(-c4cn[nH]c4-c4ccccn4)nc3)CC2)cc1 [TCMDC-138750] | 73.03
Cc1nnc2c(N(C(=O)NCCc3ccccc3)C(=O)NCCc3ccccc3)cc3cc(Cl)ccc3n12 [TCMDC-135524] | 21.17
Cc1cc(N(C)C)nc(Nc2ccc(NC(=O)c3c(F)cccc3F)cc2)n1 [TCMDC-124977] | 1.948
CC(NC(C)c1cccc(Cl)c1)C(=O)Nc1cc(C(F)(F)F)ccc1N1CCOCC1 (centres unmarked) [TCMDC-125061] | -33.15
Cc1nc(C)c(CC(=O)Nc2cccc(-c3cccc(-c4nc5ccc(C(F)(F)F)cc5[nH]4)c3)c2)s1 [TCMDC-136995] | 4.513
OC(CNC1CCCCC1)Cn1c2ccc(I)cc2c2cc(I)ccc21 (centres unmarked) [TCMDC-124074] | 101.6
CC[C@H]1CN2CC[C@H]1C[C@H]2[C@H](O)c1cc(-c2ccccc2F)nc2ccc(OC)cc12 [TCMDC-141193] | 19.12
O=C(Nc1cccc(-c2ccc(-c3nc4ccc(C(F)(F)F)cc4[nH]3)cc2)c1)Nc1ccc(F)c(F)c1F [TCMDC-133224] | -27.79
Cn1cc(CN2CCC(CCOC(c3ccccc3)c3ccccc3)CC2)cn1 [TCMDC-136046] | 75.05
COc1cc2c(cc1OC)CN(c1cc(N)c3cc(OC)c(OC)cc3n1)CC2.CS(=O)(=O)O [TCMDC-131968] | 54.76
CC(=O)N(Cc1nc(-c2cc(C(F)(F)F)cc(C(F)(F)F)c2)cs1)c1c(C)cccc1C [TCMDC-135641] | 20.05
Cn1ccnc1Sc1ncccc1[N+](=O)[O-] [TCMDC-123944] | 5.094
Cc1[nH]c(C)c(-c2ccc(CCc3ccc(N)cc3)cc2)c(=O)c1Cl [TCMDC-135678] | 70.67
Oc1ccc(Cl)cc1CN1CCC(CCOC(c2ccccc2)c2ccccc2)CC1 [TCMDC-136036] | 7.087
CC1CCCCN1Cc1cccc(-c2c[nH]c3nc(NC4CCCC4)ncc23)c1 (centres unmarked) [TCMDC-133776] | -28.36
